Compound activity from PubChem.
MOR-DOR inv ag-1 = inverse agonist of human OPRM1-OPRD1 heterodimerization; cell-based MOR-DOR heterodimer luminescence, inverse agonism; P35372+P41143; hit rate 0.21% among 340,000; inhibition, % at 9.3 µM; in the data active = inhibition above about 22%, passing the limit was not always enough
HTR5A inv ctr = HTR5A inverse agonism, opioid heterodimer counter-screen. HTR5A cell line, luminescence. AID 504634. inhibition, % at 9.3 µM. hit rate 0.083% among 340,000; in the data active = inhibition mostly above about 23%, no sharp cut-off; inactive = mostly below about 18%
Target sequence (P47898 whole entry, looked up): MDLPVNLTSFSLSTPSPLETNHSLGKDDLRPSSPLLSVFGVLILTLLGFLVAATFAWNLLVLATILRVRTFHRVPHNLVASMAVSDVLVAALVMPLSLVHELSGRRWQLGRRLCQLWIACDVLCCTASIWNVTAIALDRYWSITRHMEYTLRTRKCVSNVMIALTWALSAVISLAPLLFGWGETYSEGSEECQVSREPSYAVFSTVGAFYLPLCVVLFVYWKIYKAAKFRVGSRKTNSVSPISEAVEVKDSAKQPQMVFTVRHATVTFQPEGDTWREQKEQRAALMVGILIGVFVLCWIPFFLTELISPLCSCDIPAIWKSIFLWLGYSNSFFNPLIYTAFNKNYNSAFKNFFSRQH
HTR5A ag ctr = counter-screen for OPRM1-OPRD1 agonists: human HTR5A agonism; HTR5A agonist assay, luminescence, cell-based; activation, % at 9.3 µM; hit rate 0.61% among 340,000; AID 504692; in the data active = activation mostly above about 9.5%, no sharp cut-off; inactive = mostly below about 7.6%
MOR-DOR ag-1 = OPRM1-OPRD1 heterodimerization agonism; P35372+P41143; cells, luminescence; activation, % at 9.3 µM; hit rate 0.3% among 340,000
MOR-DOR inv ag-2 = opioid heterodimer inverse agonism, HTR5A counter-screen; U2OS counter-screen cells, complementation luminescence; inhibition, % at 9.3 µM; shares compounds with HTR5A inv ctr; 190 tested, under 10 active; AID 504912; call rule not given here
HTR5A inv conf = confirmation of human HTR5A inverse agonists; shares compounds with HTR5A inv ctr; HTR5A-expressing cells, inverse agonism, luminescence; inhibition, % at 9.3 µM; 190 tested, under 10 active; call rule not given here
MOR-DOR ag-2 = opioid heterodimer agonism, HTR5A counter-screen. shares compounds with HTR5A ag ctr. hit rate 13% among 800. U2OS counter-screen cells, complementation luminescence, 3 h. activation, % at 9.3 µM
HTR5A ag conf = HTR5A (human) agonism, confirmation; shares compounds with HTR5A ag ctr; HTR5A agonist cell assay, luminescence; activation, % at 9.3 µM; hit rate 17% among 800; AID 504915; in the data active = activation above about 17%
Hits are given with their value; . = inactive; / = no result given. Only some compounds are listed: those with a hit (about 1.1% of all), similar ones and a draw of the others. Cut-off read from the data, not from the text of the source, unless noted: active = activation above about 18%; inactive = the rest.

SMILES	MOR-DOR inv ag-1	HTR5A inv ctr	HTR5A ag ctr	MOR-DOR ag-1	MOR-DOR inv ag-2	HTR5A inv conf	others
Cc1onc(-c2ccccc2)c1C(=O)Nc1nnc(N2CCCCCC2)s1	.	25	.	.	.	.
CC1Cc2ccccc2N1C(=O)Cn1nc(C(=O)O)c2ccccc2c1=O (stereo not given)	.	.	63	.	/	/	MOR-DOR ag-2=.;HTR5A ag conf=.
O=C(c1ccccc1)c1c(-c2ccccc2)[nH]n(-c2ccccc2)c(=O)c1=O	.	.	.	.	/	/
O=C(COC(=O)CCC(=O)c1cccs1)Nc1cccc(F)c1	.	.	17.6	.	/	/	MOR-DOR ag-2=.;HTR5A ag conf=.
Nc1nonc1-n1nnc(C(=O)N/N=C/c2ccc(OCc3ccccc3)cc2)c1COc1ccc(F)cc1	.	.	.	.	/	/
CC(C)(C)c1ccc(C(=O)NN=C2CCCC2)cc1	.	.	14.6	.	/	/	MOR-DOR ag-2=.;HTR5A ag conf=.
COc1cc(/C=N/NC(=O)c2ccccc2O)ccc1OCC(=O)Nc1ccccc1	.	.	.	.	/	/
CCOC(=O)c1ccc(N=c2sc(C(=O)OC)cc(=O)n2CCCN2CCOCC2)cc1	.	.	.	.	/	/
CCN(CC)c1ccc2nc3ccccc3[n+](CC)c2c1	.	34	.	.	.	.
Cc1cc(=O)c(C(=O)O)nn1-c1cccc(C(F)(F)F)c1	.	.	.	.	/	/
Nc1cc(=O)[nH]c(SCC(=O)NCCC2=CCCCC2)n1	.	.	.	.	/	/
CNc1c(C(=O)O)ccc2c1C(=O)c1ccccc1C2=O	.	36	.	.	.	.
O=C(CCCc1ccccc1)N=C1SC2CS(=O)(=O)CC2N1c1ccccc1F (stereo not given)	.	.	.	.	/	/
CON/C=N/C(=S)Nc1ncc(C(F)(F)F)cc1Cl	.	.	.	.	/	/
COC(=O)c1ccccc1-c1c2ccc(=N)cc-2oc2cc(N)ccc12	.	35	.	.	.	.
COc1cc2nc(C3CCC3)nc(N3CCN(c4ccccn4)CC3)c2cc1OC	.	52	.	.	.	.
CCOc1cc(C(c2c(C)[nH][nH]c2=O)c2c(C)[nH][nH]c2=O)cc([N+](=O)[O-])c1O	.	29	.	.	42	.
O=S(=O)(CCN1CCOCC1)c1ccccc1	.	.	.	.	/	/
CCN(CC)c1ccc2nc3ccc(N)cc3[n+](-c3ccccc3)c2c1	.	36	.	.	.	.
COC(=O)c1cc(-c2c[nH]c3ccccc23)n[nH]1	.	.	30	.	/	/	MOR-DOR ag-2=.;HTR5A ag conf=.
COCCCNC(=O)c1ccc2c(=O)n(Cc3ccc4c(c3)OCO4)c(=S)[nH]c2c1	.	57	.	.	.	.
COc1ccc(Cl)cc1C(=O)NNC(=O)CSc1nnc2ccccn12	.	27	.	.	.	.
O=C(c1ccc(Cn2c(=O)[nH]c3ccccc3c2=O)cc1)N1CCN(c2ccccc2)CC1	.	.	15	.	/	/	MOR-DOR ag-2=.;HTR5A ag conf=.
Cc1ccc(O)c(NC(=S)NC(=O)c2ccccc2Cl)c1	.	21	.	.	.	.
O=C(COc1coc(CN2CCc3ccccc3C2)cc1=O)Nc1ccc(F)cc1F	.	63	.	.	.	.
SMILES	MOR-DOR inv ag-1	HTR5A inv ctr	HTR5A ag ctr	MOR-DOR ag-1	MOR-DOR inv ag-2	HTR5A inv conf	others
COc1ccc(COC(=O)CCc2c[nH]c3ccccc23)cc1F	.	.	.	.	/	/
Cc1ccc(NC(=O)CNC(=O)COc2ccccc2)nc1	.	49	.	.	.	.
O=C(NN=C1CCCCCCC1)c1ccc(F)cc1	.	.	.	.	/	/
COc1ccc(-n2c(N)c(C(=O)NCc3ccco3)sc2=S)cc1	.	.	.	.	/	/
O=C(CCCn1c(=O)[nH]c2cc(Cl)ccc2c1=O)NCCC1=CCCCC1	.	.	.	.	/	/
O=C(COC(=O)CN1C(=O)c2ccccc2C1=O)Nc1ccccc1[N+](=O)[O-]	.	.	.	.	/	/
COC(=O)c1c(N2C(=O)Nc3ccccc3N2O)sc(C)c1C	.	.	.	.	/	/
COc1ccc(OC)c(NC(=O)NNS(=O)(=O)c2ccc(C)cc2C)c1	.	.	.	.	/	/
O=C1/C(=C\c2ccc(O)c(O)c2)N=C2CCCCCN12	.	27	.	.	.	.
CC(=O)OC1COC(N2CCc3cc(Br)c([N+](=O)[O-])cc32)C(OC(C)=O)C1OC(C)=O (stereo not given)	.	.	.	.	/	/
COc1ccc(C)cc1NS(=O)(=O)c1ccc2c(c1)N(C)CCO2	.	.	.	.	/	/
CC(=O)NC1=NN(C(C)=O)C2(S1)C(=O)N(CC(C)C)c1ccc(C)cc12 (stereo not given)	.	.	.	.	/	/
CCc1nc2oc3ccccc3c(=O)c2c(=O)n1CCOC	.	.	.	.	/	/
COc1ccc(OC2CCN(S(=O)(=O)c3ccc(C(C)=O)cc3)CC2)cc1	.	.	.	.	/	/
COc1ccc(C2C(C#N)=C(N)OC3=C2C(=O)CC(C)(C)C3)cc1Cn1nc(C)c([N+](=O)[O-])c1C (stereo not given)	.	.	.	.	/	/
CCc1nc2oc3ccccc3c(=O)c2c(=O)n1-c1ccccc1	.	.	14	.	/	/	MOR-DOR ag-2=.;HTR5A ag conf=.
CC(=O)Nc1ccc(S(=O)(=O)Nc2cc(S(=O)(=O)N3CCCCC3)ccc2O)cc1	.	.	.	.	/	/
COc1cccc(NC(=S)N/N=C2/CCCCc3ccccc32)c1	.	35	.	.	.	.
COc1ccc(-n2c(Cc3cccn3C)nnc2SCC(=O)NC2CCCCC2)cc1	.	33	.	.	.	.
Cc1cc(C(=O)CN2C(=O)C(=O)N(CCC3=CCCCC3)C2=O)c(C)n1C	.	37	.	.	.	.
Cc1ccc(NC(=O)C2C3/C=C\CCCCC32)cc1C (stereo not given)	.	.	20	.	/	/	MOR-DOR ag-2=.;HTR5A ag conf=.
O=C(Cn1cc(CNC(=O)C2CCCCC2)nn1)Nc1cc(C(F)(F)F)ccc1Cl	.	.	20.3	.	/	/	MOR-DOR ag-2=.;HTR5A ag conf=.
NS(=O)(=O)c1ccc(N=Nc2c[nH]c(=O)c(O)c2)cc1	.	32	.	.	.	.
COc1c(C)cc(S(=O)(=O)NCc2ccco2)c(C)c1C	.	.	.	.	/	/
COc1ccc(CNc2ncnc3sccc23)cc1	.	25	.	.	.	.
CC(=O)N1C2CCCCC2S[C@H]2CCCCC21 (stereo not given in full)	.	34	.	.	.	.
O=c1c(Cc2ccc(F)cc2)c(O)ccn1Cc1ccc(F)cc1	.	.	.	.	/	/
